Test [1] can be described thus: ATG_E_Box_CIS: Attagene CIS-FACTORIAL HepG2 Assay for human Enhancer Box (E-box) (AID 2282936). The conditions noted are these: HepG2 E-box cis-reporter transcription, actives raise or lower the signal. Put shortly: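 Fluorescent reporter fragments separated by capillary electrophoresis gave the signal; mRNA came from HepG2 cells transfected with cis-element reporters and treated 24 h. Curves fitted bidirectionally relative to DMSO controls.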

Test [2] is described as follows: ATG_M_61_CIS: Attagene CIS-FACTORIAL HepG2 Assay for M61 Transcription Factor (Internal Marker) (AID 2282937). The conditions noted are these: HepG2 Attagene CIS-FACTORIAL M61 internal marker reporter; actives raise or lower the signal. Put shortly:
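Readout is reporter mRNA by RT-PCR, fluorescent primer extension and capillary electrophoresis, with gain or loss fitted relative to DMSO. Transfected HepG2 cells carrying endogenous-TF-driven cis reporters were exposed to chemicals for 24 hours.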

Test [3] is described as follows: ATG_EGR_CIS: Attagene CIS-FACTORIAL HepG2 Assay for human Early Growth Response 1 (EGR1) (AID 2282938). The conditions noted are these: HepG2 Attagene CIS-FACTORIAL EGR reporter mRNA; actives raise or lower the signal. The essentials: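 After 24 h compound exposure, RNA from reporter-transfected HepG2 cells was reverse-transcribed, PCR-amplified, fluorescently labelled and resolved by capillary electrophoresis. EGR1 reporter transcript changes, up or down, were fitted against DMSO, reflecting endogenous transcription-factor activity.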

Test [4] in a line: ATG_M_19_CIS: Attagene CIS-FACTORIAL HepG2 Assay for M19 Transcription Factor (Internal Marker) (AID 2282939). The conditions noted are these: HepG2 Attagene CIS-FACTORIAL M19 internal marker reporter; actives raise or lower the signal. The essentials:
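HepG2, MRTU transient transfection, 24 h dosing. Total RNA → RT-PCR → 6-FAM primer extension → HpaI digest → CE fluorescence. Bidirectional curve fit, DMSO negative control.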

Test [5] in a line: ATG_Ets_CIS: Attagene CIS-FACTORIAL HepG2 Assay for human Erythroblast Transformation Specific (ETS) (AID 2282941). To be noted: HepG2 ETS cis-reporter transcription, actives raise or lower the signal. Put shortly: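 Bidirectional fit versus DMSO of reporter mRNA signal, detected by RT-PCR and capillary electrophoresis in HepG2 cells transiently transfected with cis-element reporters and dosed 24 h.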

For test [6], the target named is Hepatocyte nuclear factor 3-beta (Homo sapiens) (UniProt Q9Y261). The test is described as follows: ATG_FoxA2_CIS: Attagene CIS-FACTORIAL HepG2 Assay for human Forkhead box A2 (FOXA2) (AID 2282942). The conditions noted are these: HepG2 cis-reporter transcription factor activity, 24 h; actives raise or lower the signal. The essentials:
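Endogenous transcription factor activity is captured via cis-element-driven reporter transcripts in transfected HepG2. Total RNA taken at 24 h post-dosing; labelled RT-PCR products resolved by capillary electrophoresis. Gain or loss fitted versus DMSO.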

Test [7] is described as follows: ATG_FoxO_CIS: Attagene CIS-FACTORIAL HepG2 Assay for human Forkhead box O (FoxO) (AID 2282943). The conditions noted are these: HepG2 Attagene cis-reporter, FoxO element, mRNA; actives raise or lower the signal. The essentials:
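HepG2, transient MRTU transfection (cis element, endogenous TFs). Dose 24 h. TriZol RNA → oligo(dT) RT → PCR → 6-FAM primer extension → HpaI cut → CE. Gain/loss vs DMSO.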

Test [8] can be described thus: ATG_GATA_CIS: Attagene CIS-FACTORIAL HepG2 Assay for human GATA Binding Protein (AID 2282944). The conditions noted are these: HepG2 GATA cis-element reporter, Attagene multiplex mRNA; actives raise or lower the signal. Put shortly:
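Cells: HepG2, transiently transfected with cis-regulated reporter transcription units. Exposure: 24 h. Detection: RT-PCR plus capillary electrophoresis of FAM-labeled fragments. Analysis: bidirectional, DMSO as baseline.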

Test [9] can be described thus: ATG_GLI_CIS: Attagene CIS-FACTORIAL HepG2 Assay for human Zinc Finger Protein GLI1 (AID 2282945). To be noted: HepG2, Attagene cis-factorial reporter mRNA, GLI element; actives raise or lower the signal. Put shortly:
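Bidirectional curve fits relative to DMSO, using reporter mRNA levels from RT-PCR plus capillary electrophoresis. Cells were HepG2 transiently carrying cis-regulated reporter constructs, harvested 24 h after dosing.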

Test [10] addresses Bile acid receptor (Homo sapiens) (UniProt Q96RI1). The test is described as follows: ATG_IR1_CIS: Attagene CIS-FACTORIAL HepG2 Assay for human Nuclear Receptor Subfamily 1 Group H Member 4 (NR1H4), IR1 submotif (AID 2282946). To be noted: IR1 reporter transcription, actives raise or lower the signal. Put shortly: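 HepG2 cells transiently transfected with multiplexed cis-element reporter units read endogenous transcription factor activity. After 24 h compound exposure, reporter mRNA was quantified by RT-PCR, fluorescent labelling, HpaI digestion and capillary electrophoresis; bidirectional fitting versus DMSO baseline.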

Test [11] in a line: ATG_GRE_CIS: Attagene CIS-FACTORIAL HepG2 Assay for human Glucocorticoid Response Elements (GRE) (AID 2282947). To be noted: HepG2 GRE cis-reporter, Attagene multiplex mRNA; actives raise or lower the signal. The essentials: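 Multiplexed cis-reporter mRNA induction, HepG2, 24 h post-dose. RT-PCR, FAM-labelled, HpaI-digested amplicons by CE. Bidirectional fit vs DMSO.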
Test [12] is described as follows: ATG_ISRE_CIS: Attagene CIS-FACTORIAL HepG2 Assay for human Interferon Regulatory Factor 1 (IRF1) binding to an Interferon-Stimulated Response Element (ISRE) (AID 2282948). To be noted: HepG2 ISRE cis-reporter (Attagene), mRNA transcription readout; actives raise or lower the signal. The essentials: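 Uses HepG2 liver cells transfected with cis-regulated reporters and measures mRNA 24 h post-dosing through RT-PCR, primer-extension labelling and capillary electrophoresis, with DMSO as negative control.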

Test [13] can be described thus: ATG_M_32_CIS: Attagene CIS-FACTORIAL HepG2 Assay for M32 Transcription Factor (Internal Marker) (AID 2282949).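 Further: background control marker of the multiplexed CIS panel rather than a real target.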 To be noted: HepG2 Attagene cis-factorial M32 reporter, mRNA; actives raise or lower the signal. The essentials:
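Using DMSO as baseline, bidirectional curve fits were applied to reporter mRNA signals. These came from transiently transfected HepG2 cells exposed for 24 h, with RNA analysed by RT-PCR, FAM primer extension, HpaI digestion and CE.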

Test [14] can be described thus: ATG_M_06_CIS: Attagene CIS-FACTORIAL HepG2 Assay for M06 Transcription Factor (Internal Marker) (AID 2282950). To be noted: HepG2 Attagene CIS-FACTORIAL M06 internal marker reporter; actives raise or lower the signal. Put shortly: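 Measured 24 h post-dosing in transiently transfected HepG2 cells, this internal-marker endpoint reports reporter mRNA via RT-PCR with fluorescent primer extension and capillary electrophoresis. DMSO served as negative control and baseline for bidirectional fitting.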

Test [15] deals with Hypoxia-inducible factor 1-alpha (Homo sapiens) (UniProt Q16665). The test is described as follows: ATG_HIF1a_CIS: Attagene CIS-FACTORIAL HepG2 Assay for human Hypoxia Inducible Factor 1 (HIF1A) (AID 2282951). The conditions noted are these: HepG2 Attagene cis-factorial HIF1a reporter transcription; actives raise or lower the signal. The essentials:
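Activity is fitted in both directions relative to DMSO. Reporter transcripts are read by RT-PCR, fluorescent primer extension and capillary electrophoresis after 24 h chemical treatment. The cells are HepG2 carrying transiently transfected cis-element-driven reporter units responding to endogenous factors.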

Test [16] concerns the target Hepatocyte nuclear factor 6 (Homo sapiens) (UniProt Q9UBC0). The test can be described thus: ATG_HNF6_CIS: Attagene CIS-FACTORIAL HepG2 Assay for human Hepatocyte Nuclear Factor 6 (HNF6) (AID 2282952). To be noted: HepG2 Attagene cis-factorial HNF6 reporter transcription; actives raise or lower the signal. Put shortly: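 Twenty-four-hour chemical treatment of reporter-transfected HepG2 cells precedes RNA isolation, DNase-treated reverse transcription and PCR of reporter sequences. Labelled fragments are sized by capillary electrophoresis and fitted bidirectionally versus DMSO.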

Test [17] has as its target Heat shock factor protein 1 (Homo sapiens) (UniProt Q00613). The test is described as follows: ATG_HSE_CIS: Attagene CIS-FACTORIAL HepG2 Assay for human Heat Shock Transcription Factor 1 (HSE) (AID 2282953). To be noted: HepG2 HSE cis-reporter, Attagene RNA transcription; actives raise or lower the signal. Put shortly:
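Reporter mRNA induction in HepG2 is measured 24 h after dosing, using transiently transfected multiplexed cis-regulated reporter units. Signal comes from capillary electrophoresis of labelled RT-PCR products, with DMSO as negative control.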

A short description of test [18]: ATG_MRE_CIS: Attagene CIS-FACTORIAL HepG2 Assay for human Metal Responsive Element (MRE) (AID 2282954). The conditions noted are these: HepG2 MRE cis-reporter transcription, Attagene multiplex; actives raise or lower the signal. The essentials: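 Multiplexed cis-reporter assay in human HepG2 liver cells, 24 h incubation with test chemical. Reporter transcripts measured by RT-PCR and capillary electrophoresis; values from bidirectional curve fitting versus DMSO.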

Test [19] can be described thus: ATG_PBREM_CIS: Attagene CIS-FACTORIAL HepG2 Assay for human Phenobarbital-responsive Enhancer Module (PBREM) (AID 2282955). To be noted: HepG2 PBREM cis-reporter, Attagene multiplexed transcription; actives raise or lower the signal. The essentials:
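Endogenous transcription factor activity was read from reporter transcripts in transiently transfected human HepG2 liver cells after 24 h dosing. RT-PCR products were fluorescently labelled, HpaI-cut and sized by capillary electrophoresis; activity fitted bidirectionally against DMSO baseline.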

Test [20] can be described thus: ATG_ERE_CIS: Attagene CIS-FACTORIAL HepG2 Assay for Estrogen Response Element (ERE) (AID 2282940). To be noted: HepG2 ERE cis-reporter, Attagene RNA transcript; actives raise or lower the signal. Put shortly:
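After a 24 h chemical treatment, RNA from reporter-transfected HepG2 cells is reverse-transcribed, PCR-amplified and fluorescently labelled. Fragments separated by capillary electrophoresis give reporter signal; DMSO serves as negative control.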

Experimental findings from PubChem BioAssay (EPA / NIEHS) are described below.

The source made the active and inactive calls. How the source made its calls: active means hit-call score of the fitted dose curve at least 0.9, where 1 is the maximum; inactive means score below 0.9.

Chain of Hepatocyte nuclear factor 3-beta (Homo sapiens) (Q9Y261 whole entry, looked up): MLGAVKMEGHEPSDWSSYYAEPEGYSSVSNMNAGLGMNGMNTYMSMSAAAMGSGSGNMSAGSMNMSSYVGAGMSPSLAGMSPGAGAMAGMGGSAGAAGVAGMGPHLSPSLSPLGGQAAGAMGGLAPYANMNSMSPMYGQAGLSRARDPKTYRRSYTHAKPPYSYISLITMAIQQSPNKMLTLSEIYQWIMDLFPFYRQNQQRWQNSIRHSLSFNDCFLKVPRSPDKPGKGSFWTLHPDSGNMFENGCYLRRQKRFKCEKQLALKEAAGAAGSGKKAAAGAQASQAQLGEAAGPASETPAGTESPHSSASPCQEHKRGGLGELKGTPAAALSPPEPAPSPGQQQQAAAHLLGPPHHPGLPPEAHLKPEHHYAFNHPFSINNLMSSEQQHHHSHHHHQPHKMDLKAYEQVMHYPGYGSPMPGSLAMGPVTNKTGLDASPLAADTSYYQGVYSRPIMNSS
Chain of Heat shock factor protein 1 (Homo sapiens) (Q00613 whole entry, looked up): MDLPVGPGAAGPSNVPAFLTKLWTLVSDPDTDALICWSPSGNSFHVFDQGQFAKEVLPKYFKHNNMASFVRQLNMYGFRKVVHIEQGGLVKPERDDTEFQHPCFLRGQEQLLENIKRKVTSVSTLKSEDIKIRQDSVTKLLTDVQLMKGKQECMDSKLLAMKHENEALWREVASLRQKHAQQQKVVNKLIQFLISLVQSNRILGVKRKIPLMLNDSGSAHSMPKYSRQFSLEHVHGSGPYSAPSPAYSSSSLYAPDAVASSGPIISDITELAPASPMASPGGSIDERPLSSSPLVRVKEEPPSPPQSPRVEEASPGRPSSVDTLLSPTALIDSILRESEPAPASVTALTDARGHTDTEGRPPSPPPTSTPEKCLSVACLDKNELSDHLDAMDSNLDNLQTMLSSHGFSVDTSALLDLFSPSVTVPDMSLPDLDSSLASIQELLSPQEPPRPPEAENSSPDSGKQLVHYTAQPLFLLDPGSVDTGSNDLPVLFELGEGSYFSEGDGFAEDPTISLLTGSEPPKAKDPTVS
Chain of Hepatocyte nuclear factor 6 (Homo sapiens) (Q9UBC0 whole entry, looked up, the tested form may be a part): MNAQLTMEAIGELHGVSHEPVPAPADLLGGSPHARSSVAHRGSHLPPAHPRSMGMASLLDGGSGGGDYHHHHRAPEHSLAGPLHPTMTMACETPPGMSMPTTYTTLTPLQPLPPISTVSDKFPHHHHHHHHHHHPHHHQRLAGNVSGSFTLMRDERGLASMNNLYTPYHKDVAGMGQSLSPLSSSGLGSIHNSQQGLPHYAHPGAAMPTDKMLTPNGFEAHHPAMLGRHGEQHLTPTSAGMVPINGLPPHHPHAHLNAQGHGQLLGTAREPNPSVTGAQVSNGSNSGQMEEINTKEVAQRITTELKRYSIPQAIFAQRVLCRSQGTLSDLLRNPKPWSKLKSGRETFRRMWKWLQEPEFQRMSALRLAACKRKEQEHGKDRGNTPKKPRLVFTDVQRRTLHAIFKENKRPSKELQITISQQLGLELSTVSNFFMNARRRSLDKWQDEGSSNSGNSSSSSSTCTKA
Chain of Hypoxia-inducible factor 1-alpha (Homo sapiens) (Q16665 whole entry, looked up): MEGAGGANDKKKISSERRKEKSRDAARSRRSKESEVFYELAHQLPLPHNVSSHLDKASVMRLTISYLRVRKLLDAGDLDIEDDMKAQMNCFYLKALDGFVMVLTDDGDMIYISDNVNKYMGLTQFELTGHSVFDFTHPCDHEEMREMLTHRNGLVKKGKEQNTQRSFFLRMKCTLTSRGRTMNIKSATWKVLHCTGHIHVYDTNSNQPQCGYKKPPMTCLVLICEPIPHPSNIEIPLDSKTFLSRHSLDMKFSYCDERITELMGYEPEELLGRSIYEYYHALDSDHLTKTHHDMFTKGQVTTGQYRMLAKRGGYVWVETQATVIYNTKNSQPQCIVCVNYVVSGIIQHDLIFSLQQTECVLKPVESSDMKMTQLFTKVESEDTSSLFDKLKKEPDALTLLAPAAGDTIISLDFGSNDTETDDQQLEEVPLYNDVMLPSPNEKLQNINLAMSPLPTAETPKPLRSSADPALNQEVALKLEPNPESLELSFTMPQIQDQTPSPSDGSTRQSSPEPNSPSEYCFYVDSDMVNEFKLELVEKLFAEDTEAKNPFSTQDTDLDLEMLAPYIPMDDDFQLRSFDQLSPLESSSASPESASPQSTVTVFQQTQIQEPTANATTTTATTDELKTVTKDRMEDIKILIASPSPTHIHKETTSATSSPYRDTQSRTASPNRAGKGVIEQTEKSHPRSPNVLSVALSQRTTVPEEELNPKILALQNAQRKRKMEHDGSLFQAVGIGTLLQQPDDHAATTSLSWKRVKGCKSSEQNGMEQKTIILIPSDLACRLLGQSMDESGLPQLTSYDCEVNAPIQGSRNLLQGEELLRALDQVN
Chain of Bile acid receptor (Homo sapiens) (Q96RI1 whole entry, looked up): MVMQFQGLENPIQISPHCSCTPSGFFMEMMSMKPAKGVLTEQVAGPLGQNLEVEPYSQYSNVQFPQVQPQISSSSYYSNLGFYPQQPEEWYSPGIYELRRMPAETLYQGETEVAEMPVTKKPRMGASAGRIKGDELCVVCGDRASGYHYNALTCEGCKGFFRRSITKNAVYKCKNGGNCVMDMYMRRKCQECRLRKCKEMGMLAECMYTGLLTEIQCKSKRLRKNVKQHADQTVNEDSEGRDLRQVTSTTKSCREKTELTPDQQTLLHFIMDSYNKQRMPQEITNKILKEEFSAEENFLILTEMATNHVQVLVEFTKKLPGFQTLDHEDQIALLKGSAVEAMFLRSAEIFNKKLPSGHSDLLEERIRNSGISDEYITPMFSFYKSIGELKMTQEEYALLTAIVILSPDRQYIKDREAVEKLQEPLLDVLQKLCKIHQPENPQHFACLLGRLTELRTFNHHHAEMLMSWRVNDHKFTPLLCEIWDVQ

As usually defined, the AC50 is the midpoint of the concentration-response curve, whichever way the signal moves. As for `C1=CCCC=CCCC=CCC1`, the AC50 in test [1] was 76.6 µM (active). In addition, the outcome in [2], in [3], in test [4], in test [5], in test [6] and in test [7] was inactive. For the same molecule, the call in [8], in [9], in test [10], in test [11], in test [12] and in [13] was inactive. Moreover, the call in test [14], in test [15], in test [16], in test [17], in test [18] and in [19] was inactive.
Take `COCCOCCOCCOC`: the outcome in [1], in [2], in test [3], in [4], in [5] and in test [6] was inactive. In addition, the molecule was classed as inactive in [7], in [8], in test [9], in [10], in test [11] and in test [13]. The molecule was called inactive in test [14], in [15], in test [16], in [17] and in test [18].
As for `COc1ccc(-n2nc(C(F)F)cc2-c2ccc(S(C)=O)cc2)cc1` (stereo not given), the outcome in test [1], in test [2], in test [3], in test [4], in [20] and in test [5] was inactive. Also, the outcome in test [6], in [7], in test [8], in [9], in test [11] and in test [13] was inactive. In addition, the result in [15], in test [16] and in test [18] was inactive.
Take `CCOc1cccc(-n2cc(C(=O)N3CCN(c4cc(C(=O)O)c5ccccc5c4)CC3)nc2-c2ccc(C)cc2)c1`: the outcome in test [1], in test [2], in test [4], in test [5], in test [6] and in [7] was inactive. Further, the call in [8], in test [9], in test [11], in test [13], in test [16] and in test [19] was inactive. Moreover, the AC50 was 27.1 µM (active) in [3]; 24.8 µM (active) in test [10]; 22.8 µM (active) in [12]; 6.55 µM (active) in test [15]; 61.4 µM (active) in test [17]; 32.3 µM (active) in test [18].
On to `C=CC(=C)CCC=C(C)C`, for which the outcome in test [1], in test [2], in test [3], in [4], in test [20] and in test [5] was inactive. Further, the call in test [6], in [7], in test [8], in test [9], in test [11] and in [13] was inactive. For the same molecule, the molecule was called inactive in test [14], in test [15], in test [16], in test [17], in test [18] and in test [19].
Turning to `COC(=O)c1ccccc1O`, the outcome in test [1], in test [2], in [3], in test [4], in [20] and in test [5] was inactive. Besides, the molecule was called inactive in test [6], in test [7], in test [8], in test [9], in test [12] and in test [13]. The result in test [15], in test [16] and in test [18] was inactive.
`CC/C(=C\C(=N/O)C(N)=O)C(C)[N+](=O)[O-]` (stereo not given): the outcome in test [1], in [2], in [3], in [4], in test [20] and in test [5] was inactive. The call in test [6], in test [7], in test [8], in test [9], in test [11] and in test [12] was inactive. For the same molecule, the call in [13], in test [15], in test [16], in test [17], in test [18] and in [19] was inactive.
